From the supplement of paper PMC10849652
About 8,800 targets were measured; listed, in parts, are those with a hit and a random draw of the rest. About 0.5% of all pairs of compound and target were hits.

Columns and labels:
Assay in all cases: log2 fold change, soluble protein after heating vs DMSO (PISA); higher = thermal stabilisation; K562 lysate, 10 uM; active = over 0.2 and 3.5 SD of the protein, either way, in both replicates (recomputed)
erlotinib = compound: C#Cc1cccc(Nc2ncnc3cc(OCCOC)c(OCCOC)cc23)c1 [erlotinib]
Procedure, shortened: (§1)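 K562 pellets were dounce-homogenised in PBS pH 7.4 with 1 mM MgCl2, and the crude extract at 1 mg/mL protein was treated with 10 μM compound for 30 min. Aliquots were heated for 3 min across 48°C-58°C, pooled, and brought to 0.5% NP-40 at 4°C; soluble protein was the supernatant after 21,000xg for 90 min. Soluble protein was quantified by TMTpro 16plex LC-MS/MS with channel sums equalised, and reported as log2 fold change in thermal stability against DMSO controls, with values from duplicates.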

[1] = compound: C/C(=N\NC(=O)C1=CC(=CC=C1)S(=O)(=O)N2CCOCC2)/C3=C(C=CC(=C3)Cl)O
Procedure, shortened: as §1

[2] = compound: C1=CC(=CC=C1C2=NC3=C(N2)C=C(C=C3)C(=O)N)OC4=CC=C(C=C4)Cl
Procedure, shortened: as §1

[3] = compound: C1=CC2=C(C=CC(=C2)/C=C\3/C(=O)NC(=NCC4=CC=CS4)S3)N=C1
Procedure, shortened: as §1

[4] = compound: C1=CC2=NC=CN=C2C=C1/C=C/3\C(=O)NC(=O)S3
Procedure, shortened: as §1

[5] = compound: C1=CC=C(C=C1)C2=NC(=C(N2)C3=CC=NC=C3)C4=CC(=C(C=C4)Cl)O
Procedure, shortened: as §1

[6] = compound: C1=CC=C2C(=C1)C3=NNC4=CC=CC(=C43)C2=O
Procedure, shortened: as §1

[7] = compound: C1CCN(C1)C(=O)NC2=CC=CC(=C2)NC3=NC=C(C(=N3)NCCC4=CN=CN4)Br
Procedure, shortened: as §1

[8] = compound: C1CN(CCC1(CC2=CC=C(C=C2)Cl)N)C3=NC=NC4=C3C=CN4
Procedure, shortened: as §1

IRAK-1-4 Inhibitor I = compound: C1COCCN1CCN2C3=CC=CC=C3N=C2NC(=O)C4=CC(=CC=C4)[N+](=O)[O-] [IRAK-1-4 Inhibitor I]
Procedure, shortened: as §1

ibrutinib = compound: C=CC(=O)N1CCC[C@@H](n2nc(-c3ccc(Oc4ccccc4)cc3)c3c(N)ncnc32)C1 [ibrutinib]
Procedure, shortened: as §1

[9] = compound: CC(=O)c1cnc2ccc(-c3cc(Cl)c(O)c(Cl)c3)nc2c1N[C@H]1CC[C@H](CN(C)C)CC1
Procedure, shortened: as §1

ralimetinib = compound: CC(C)(C)Cn1c(N)nc2ccc(-c3[nH]c(C(C)(C)C)nc3-c3ccc(F)cc3)nc21 [ralimetinib]
Procedure, shortened: as §1

[10] = compound: CC(C)(O)CC(=O)NCCn1ccc2ncnc(Nc3ccc(Oc4cccc(C(F)(F)F)c4)c(Cl)c3)c21
Procedure, shortened: as §1

[11] = compound: CC(C)C1=C2N=C(C=C(N2N=C1)NCC3=CC=CC=C3)NCCCCCCN
Procedure, shortened: as §1

[12] = compound: CC1=C(C(CC(=O)N1)C2=CC=C(C=C2)C(F)(F)F)C(=O)NC3=C(C=C4C(=C3)C=NN4)F
Procedure, shortened: as §1

[13] = compound: CC1=C(C2=C(C=C1)C(=O)C3=CC=CC=C3N2CCCN)C
Procedure, shortened: as §1

[14] = compound: CC1=C(C=C(C=C1)NC(=O)C2=CC(=CC=C2)C(C)(C)C#N)NC3=CC4=C(C=C3)N=CN(C4=O)C
Procedure, shortened: as §1

[15] = compound: CC1=C(C=C(C=C1)NC(=O)C2=CC(=CC=C2)N(C)C)NC(=O)C3=CC=C(C=C3)O
Procedure, shortened: as §1

[16] = compound: CC1=CC=C(C=C1)SC2=C3C=C(SC3=CN=C2)C(=O)N
Procedure, shortened: as §1

Measured: log2 fold change

HNRNPH2 (UniProt P55795)
inactive: erlotinib -0.035 | [1] 0.112 | [2] 0.028 | [3] -0.047 | [4] 0.02 | [5] 0.038 | [6] -0.015 | [7] 0.01 | [8] -0.013 | IRAK-1-4 Inhibitor I 0 | ibrutinib 0.017 | [9] 0 | ralimetinib -0.03 | [10] -0.023 | [11] -0.01 | [12] 0.056 | [13] 0.024 | [14] 0.081 | [15] 0.053 | [16] 0.029

HNRNPM (UniProt P52272)
UniProt P52272, sequence (P52272 whole entry, looked up): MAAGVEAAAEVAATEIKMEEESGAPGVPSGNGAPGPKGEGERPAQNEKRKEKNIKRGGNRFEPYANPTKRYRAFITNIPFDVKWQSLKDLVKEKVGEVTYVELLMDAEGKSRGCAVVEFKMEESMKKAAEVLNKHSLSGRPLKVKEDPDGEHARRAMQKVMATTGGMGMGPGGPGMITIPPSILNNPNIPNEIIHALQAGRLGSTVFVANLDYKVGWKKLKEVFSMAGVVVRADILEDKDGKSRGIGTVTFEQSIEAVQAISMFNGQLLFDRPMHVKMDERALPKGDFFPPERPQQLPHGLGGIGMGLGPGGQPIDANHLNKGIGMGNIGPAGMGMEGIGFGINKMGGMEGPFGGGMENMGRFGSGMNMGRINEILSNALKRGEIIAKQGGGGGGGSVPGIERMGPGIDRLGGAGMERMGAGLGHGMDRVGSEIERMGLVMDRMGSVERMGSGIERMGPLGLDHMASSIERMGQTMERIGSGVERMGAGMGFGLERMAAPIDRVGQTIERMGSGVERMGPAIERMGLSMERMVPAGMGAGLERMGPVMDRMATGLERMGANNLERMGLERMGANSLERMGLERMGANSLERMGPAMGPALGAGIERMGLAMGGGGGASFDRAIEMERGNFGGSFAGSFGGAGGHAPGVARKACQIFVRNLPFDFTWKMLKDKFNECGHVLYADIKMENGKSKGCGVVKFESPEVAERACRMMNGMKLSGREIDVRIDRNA
inactive: erlotinib -0.015 | [1] -0.046 | [2] 0.004 | [3] -0.022 | [4] 0.051 | [5] -0.036 | [6] -0.039 | [7] -0.022 | [8] -0.003 | IRAK-1-4 Inhibitor I 0.005 | ibrutinib -0.031 | [9] 0.024 | ralimetinib 0.034 | [10] -0.048 | [11] 0.02 | [12] 0.051 | [13] 0.062 | [14] -0.183 | [15] 0.021 | [16] 0.007

HLTF (UniProt Q14527)
inactive: erlotinib 0.052 | [1] -0.019 | [2] 0.081 | [3] -0.003 | [4] -0.032 | [5] -0.028 | [6] 0.008 | [7] -0.053 | [8] 0.015 | IRAK-1-4 Inhibitor I -0.019 | ibrutinib 0.016 | [9] 0.054 | ralimetinib 0.024 | [10] -0.017 | [11] -0.023 | [12] 0.046 | [13] 0.048 | [14] -0.022 | [15] 0.003 | [16] -0.018

GSK3A (UniProt P49840)
UniProt P49840, sequence (P49840 whole entry, looked up): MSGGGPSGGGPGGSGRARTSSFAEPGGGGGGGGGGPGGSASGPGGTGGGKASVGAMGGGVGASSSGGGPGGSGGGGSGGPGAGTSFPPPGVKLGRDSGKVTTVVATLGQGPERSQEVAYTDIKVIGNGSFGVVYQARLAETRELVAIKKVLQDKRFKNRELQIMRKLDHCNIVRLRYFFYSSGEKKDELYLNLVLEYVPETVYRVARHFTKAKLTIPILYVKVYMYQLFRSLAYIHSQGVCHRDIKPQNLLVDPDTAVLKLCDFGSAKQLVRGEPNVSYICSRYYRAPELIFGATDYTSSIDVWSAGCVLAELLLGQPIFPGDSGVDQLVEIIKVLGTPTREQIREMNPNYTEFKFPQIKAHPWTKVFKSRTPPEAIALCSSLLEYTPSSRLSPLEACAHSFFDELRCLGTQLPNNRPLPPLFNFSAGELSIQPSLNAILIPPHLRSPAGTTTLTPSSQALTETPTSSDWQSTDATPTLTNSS
inactive: erlotinib -0.029 | [1] -0.103 | [2] -0.034 | [3] 0.069 | [4] 0.066 | [5] 0.295 | [6] 0.182 | [7] 0.163 | [8] 0.018 | IRAK-1-4 Inhibitor I -0.014 | ibrutinib -0.01 | [9] 0.146 | ralimetinib 0.022 | [10] -0.001 | [11] -0.045 | [12] -0.017 | [13] 0.01 | [14] -0.109 | [15] -0.007 | [16] 0.207

HSPA8 (UniProt E9PK54)
inactive: erlotinib 0.045 | [1] -0.222 | [2] -0.045 | [3] -0.099 | [4] 0.014 | [5] -0.044 | [6] 0 | [7] -0.043 | [8] -0.008 | IRAK-1-4 Inhibitor I -0.141 | ibrutinib 0.065 | [9] -0.086 | ralimetinib -0.013 | [10] -0.132 | [11] 0.004 | [12] -0.019 | [13] 0.008 | [14] -0.076 | [15] -0.019 | [16] 0.014

GSTP1 (UniProt P09211)
UniProt P09211, sequence (P09211 whole entry, looked up): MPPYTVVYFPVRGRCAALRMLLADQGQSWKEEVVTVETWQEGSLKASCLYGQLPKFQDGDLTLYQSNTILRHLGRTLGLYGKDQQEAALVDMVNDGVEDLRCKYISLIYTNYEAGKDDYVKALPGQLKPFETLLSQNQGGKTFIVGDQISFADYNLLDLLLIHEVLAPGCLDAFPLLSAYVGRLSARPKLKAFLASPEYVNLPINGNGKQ
inactive: erlotinib -0.008 | [1] 0.035 | [2] -0.024 | [3] 0.036 | [4] 0.08 | [5] -0.002 | [6] 0.007 | [7] -0.022 | [8] -0.022 | IRAK-1-4 Inhibitor I 0 | ibrutinib -0.012 | [9] 0.042 | ralimetinib 0.011 | [10] -0.003 | [11] 0.021 | [12] -0.011 | [13] 0.036 | [14] -0.025 | [15] 0.003 | [16] -0.003

HMGA1 (UniProt P17096)
UniProt P17096, sequence (P17096 whole entry, looked up): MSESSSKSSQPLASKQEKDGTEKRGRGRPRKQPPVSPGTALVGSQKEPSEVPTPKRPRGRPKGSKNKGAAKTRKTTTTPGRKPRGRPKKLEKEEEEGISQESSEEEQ
inactive: erlotinib -0.037 | [1] -0.053 | [2] -0.001 | [3] -0.026 | [4] -0.053 | [5] -0.007 | [6] 0.026 | [7] 0.036 | [8] 0.013 | IRAK-1-4 Inhibitor I -0.022 | ibrutinib 0.004 | [9] -0.022 | ralimetinib -0.024 | [10] -0.043 | [11] 0.002 | [12] -0.03 | [13] 0.075 | [14] -0.008 | [15] -0.023 | [16] -0.017

GSTZ1 (UniProt G3V4T6)
inactive: erlotinib 0.018 | [1] -0.034 | [2] 0.032 | [3] -0.003 | [4] 0.02 | [5] -0.043 | [6] 0.026 | [7] 0.017 | [8] 0.064 | IRAK-1-4 Inhibitor I 0.016 | ibrutinib 0 | [9] 0 | ralimetinib 0.014 | [10] -0.019 | [11] 0.004 | [12] 0.01 | [13] 0.036 | [14] -0.02 | [15] -0.003 | [16] -0.016

GLUD2 (UniProt P49448)
UniProt P49448, sequence (P49448 whole entry, looked up): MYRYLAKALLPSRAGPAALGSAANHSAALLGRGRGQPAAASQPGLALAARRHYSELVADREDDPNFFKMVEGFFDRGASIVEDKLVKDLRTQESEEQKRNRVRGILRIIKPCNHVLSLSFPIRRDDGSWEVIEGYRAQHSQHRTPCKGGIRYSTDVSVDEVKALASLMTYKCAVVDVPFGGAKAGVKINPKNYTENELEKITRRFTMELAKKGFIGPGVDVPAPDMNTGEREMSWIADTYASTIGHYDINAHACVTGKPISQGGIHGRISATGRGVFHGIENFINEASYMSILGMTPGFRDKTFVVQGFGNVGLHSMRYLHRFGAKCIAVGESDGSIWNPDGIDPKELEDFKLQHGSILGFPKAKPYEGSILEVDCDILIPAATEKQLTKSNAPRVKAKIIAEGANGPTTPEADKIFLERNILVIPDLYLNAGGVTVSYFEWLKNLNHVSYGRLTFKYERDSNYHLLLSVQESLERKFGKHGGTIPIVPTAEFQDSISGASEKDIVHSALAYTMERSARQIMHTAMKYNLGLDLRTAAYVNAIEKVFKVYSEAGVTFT
inactive: erlotinib -0.017 | [1] -0.016 | [2] -0.053 | [3] 0.028 | [4] -0.057 | [5] -0.014 | [6] -0.09 | [7] -0.119 | [8] 0.029 | IRAK-1-4 Inhibitor I 0.113 | ibrutinib -0.063 | [9] 0.063 | ralimetinib 0.02 | [10] -0.043 | [11] -0.012 | [12] 0.018 | [13] -0.028 | [14] 0.061 | [15] 0.001 | [16] 0.033

HDGFL2 isoform 2 (UniProt Q7Z4V5)
UniProt Q7Z4V5, sequence (Q7Z4V5 whole entry, looked up): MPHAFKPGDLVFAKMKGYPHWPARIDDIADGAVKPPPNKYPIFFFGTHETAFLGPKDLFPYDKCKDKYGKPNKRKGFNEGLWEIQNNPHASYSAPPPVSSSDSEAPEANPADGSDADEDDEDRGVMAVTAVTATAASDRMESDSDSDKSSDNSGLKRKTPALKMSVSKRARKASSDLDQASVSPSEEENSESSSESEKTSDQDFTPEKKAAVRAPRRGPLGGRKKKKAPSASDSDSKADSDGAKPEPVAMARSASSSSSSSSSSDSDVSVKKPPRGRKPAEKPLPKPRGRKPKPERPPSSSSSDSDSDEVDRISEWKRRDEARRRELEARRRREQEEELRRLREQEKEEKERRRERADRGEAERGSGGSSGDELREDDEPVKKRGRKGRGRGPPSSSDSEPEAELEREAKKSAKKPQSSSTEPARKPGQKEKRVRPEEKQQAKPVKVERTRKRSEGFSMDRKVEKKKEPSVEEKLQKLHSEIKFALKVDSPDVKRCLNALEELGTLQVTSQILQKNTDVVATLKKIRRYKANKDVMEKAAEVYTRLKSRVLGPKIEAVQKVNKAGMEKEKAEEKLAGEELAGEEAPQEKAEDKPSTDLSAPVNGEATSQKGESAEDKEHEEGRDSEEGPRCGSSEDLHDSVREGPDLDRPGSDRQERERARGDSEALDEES
inactive: erlotinib -0.008 | [1] -0.028 | [2] 0.032 | [3] -0.008 | [4] -0.03 | [5] 0.027 | [6] 0.01 | [7] 0 | [8] 0.021 | IRAK-1-4 Inhibitor I 0 | ibrutinib -0.033 | [9] -0.002 | ralimetinib -0.01 | [10] -0.049 | [11] 0.011 | [12] -0.015 | [13] -0.026 | [14] 0.022 | [15] 0.021 | [16] -0.044

KEAP1 (UniProt Q14145)
inactive: erlotinib 0.048 | [1] 0.006 | [2] 0.018 | [3] -0.005 | [4] 0.014 | [5] 0.015 | [6] -0.006 | [7] 0.038 | [8] 0.018 | IRAK-1-4 Inhibitor I -0.006 | ibrutinib 0.014 | [9] 0.001 | ralimetinib 0.017 | [10] -0.014 | [11] -0.015 | [12] -0.026 | [13] -0.049 | [14] 0.012 | [15] 0.019 | [16] -0.024

GLB1 (UniProt P16278)
inactive: erlotinib 0.004 | [1] -0.027 | [2] 0.004 | [3] 0.039 | [4] -0.011 | [5] 0.016 | [6] -0.086 | [7] -0.003 | [8] 0.031 | IRAK-1-4 Inhibitor I 0.016 | ibrutinib 0.002 | [9] -0.008 | ralimetinib -0.005 | [10] -0.03 | [11] 0.003 | [12] -0.009 | [13] -0.001 | [14] -0.011 | [15] 0.025 | [16] 0.015

IARS2 (UniProt Q9NSE4)
UniProt Q9NSE4, sequence (Q9NSE4 whole entry, looked up): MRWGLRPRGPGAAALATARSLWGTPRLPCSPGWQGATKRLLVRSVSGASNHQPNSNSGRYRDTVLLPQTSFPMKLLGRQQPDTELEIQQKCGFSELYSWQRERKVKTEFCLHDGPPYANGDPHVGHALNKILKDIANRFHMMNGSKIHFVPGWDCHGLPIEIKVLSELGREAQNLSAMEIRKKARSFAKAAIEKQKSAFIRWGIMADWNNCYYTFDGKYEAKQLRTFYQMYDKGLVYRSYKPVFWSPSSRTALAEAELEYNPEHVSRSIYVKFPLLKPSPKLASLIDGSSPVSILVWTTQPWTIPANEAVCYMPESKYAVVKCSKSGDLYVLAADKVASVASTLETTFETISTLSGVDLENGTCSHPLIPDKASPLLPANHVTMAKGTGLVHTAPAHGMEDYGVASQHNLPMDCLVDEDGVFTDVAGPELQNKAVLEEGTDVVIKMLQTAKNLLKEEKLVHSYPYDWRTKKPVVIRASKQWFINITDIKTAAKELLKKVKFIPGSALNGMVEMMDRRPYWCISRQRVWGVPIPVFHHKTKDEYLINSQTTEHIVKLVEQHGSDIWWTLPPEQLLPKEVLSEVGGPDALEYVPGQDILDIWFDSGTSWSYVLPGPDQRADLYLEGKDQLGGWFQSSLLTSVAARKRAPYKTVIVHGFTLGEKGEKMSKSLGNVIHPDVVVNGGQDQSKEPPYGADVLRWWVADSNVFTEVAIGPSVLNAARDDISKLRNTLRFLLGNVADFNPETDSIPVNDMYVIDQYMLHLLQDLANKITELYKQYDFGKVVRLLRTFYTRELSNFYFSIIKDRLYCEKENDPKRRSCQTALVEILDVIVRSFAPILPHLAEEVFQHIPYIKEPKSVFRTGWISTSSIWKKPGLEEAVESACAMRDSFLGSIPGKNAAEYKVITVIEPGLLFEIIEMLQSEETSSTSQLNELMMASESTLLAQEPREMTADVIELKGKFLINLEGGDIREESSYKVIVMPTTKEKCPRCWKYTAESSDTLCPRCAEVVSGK
inactive: erlotinib -0.025 | [1] 0.014 | [2] 0.026 | [3] 0.005 | [4] 0.013 | [5] -0.007 | [6] -0.043 | [7] -0.01 | [8] 0.054 | IRAK-1-4 Inhibitor I 0.016 | ibrutinib -0.006 | [9] -0.008 | ralimetinib -0.005 | [10] 0.007 | [11] -0.025 | [12] -0.031 | [13] 0.016 | [14] 0.005 | [15] 0.013 | [16] -0.031

GTF2H4 (UniProt Q92759)
UniProt Q92759, sequence (Q92759 whole entry, looked up): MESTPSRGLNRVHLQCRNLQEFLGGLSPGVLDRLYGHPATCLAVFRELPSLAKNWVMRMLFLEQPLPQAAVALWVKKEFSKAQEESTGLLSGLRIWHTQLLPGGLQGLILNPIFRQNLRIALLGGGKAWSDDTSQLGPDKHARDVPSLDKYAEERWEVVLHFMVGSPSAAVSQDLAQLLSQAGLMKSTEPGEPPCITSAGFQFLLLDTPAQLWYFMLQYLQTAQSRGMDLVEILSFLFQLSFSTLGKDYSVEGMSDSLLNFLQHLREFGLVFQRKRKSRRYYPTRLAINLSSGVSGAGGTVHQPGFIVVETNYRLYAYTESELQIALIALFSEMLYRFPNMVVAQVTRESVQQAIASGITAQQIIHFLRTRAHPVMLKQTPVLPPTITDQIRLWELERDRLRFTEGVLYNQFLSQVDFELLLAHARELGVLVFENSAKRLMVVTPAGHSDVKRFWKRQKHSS
inactive: erlotinib -0.013 | [1] -0.049 | [2] -0.013 | [3] 0.037 | [4] -0.059 | [5] -0.001 | [6] 0.141 | [7] 0.056 | [8] -0.004 | IRAK-1-4 Inhibitor I -0.044 | ibrutinib 0.039 | [9] 0.003 | ralimetinib 0.058 | [10] -0.006 | [11] 0.021 | [12] 0.054 | [13] -0.014 | [14] -0.015 | [15] 0.052 | [16] 0.037

KBTBD2 (UniProt Q8IY47)
UniProt Q8IY47, sequence (Q8IY47 whole entry, looked up): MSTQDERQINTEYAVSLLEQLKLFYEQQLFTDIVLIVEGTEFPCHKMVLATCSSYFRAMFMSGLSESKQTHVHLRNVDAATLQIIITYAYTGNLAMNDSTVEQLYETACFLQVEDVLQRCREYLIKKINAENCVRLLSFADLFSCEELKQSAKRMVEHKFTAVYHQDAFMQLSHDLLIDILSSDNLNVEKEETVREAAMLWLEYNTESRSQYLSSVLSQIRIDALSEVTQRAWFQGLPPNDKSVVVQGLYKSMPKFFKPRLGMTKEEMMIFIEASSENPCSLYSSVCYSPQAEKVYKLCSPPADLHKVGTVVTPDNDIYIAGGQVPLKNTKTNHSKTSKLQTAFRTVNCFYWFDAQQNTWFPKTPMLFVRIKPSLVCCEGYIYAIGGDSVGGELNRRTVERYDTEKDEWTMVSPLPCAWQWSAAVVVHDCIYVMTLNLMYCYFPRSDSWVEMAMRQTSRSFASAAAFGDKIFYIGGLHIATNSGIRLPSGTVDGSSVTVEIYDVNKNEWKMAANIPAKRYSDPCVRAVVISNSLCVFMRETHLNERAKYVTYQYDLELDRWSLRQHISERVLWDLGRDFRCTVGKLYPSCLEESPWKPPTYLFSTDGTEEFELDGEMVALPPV
inactive: erlotinib -0.002 | [1] 0.019 | [2] 0.056 | [3] 0 | [4] 0.011 | [5] 0.016 | [6] -0.079 | [7] -0.023 | [8] 0.052 | IRAK-1-4 Inhibitor I 0.097 | ibrutinib -0.005 | [9] -0.039 | ralimetinib -0.113 | [10] -0.227 | [11] 0 | [12] 0.001 | [13] -0.036 | [14] 0.116 | [15] 0 | [16] -0.041

HNRNPLL (UniProt Q8WVV9)
inactive: erlotinib 0.007 | [1] 0 | [2] 0.011 | [3] 0.009 | [4] -0.017 | [5] -0.019 | [6] -0.035 | [7] 0.006 | [8] -0.009 | IRAK-1-4 Inhibitor I -0.026 | ibrutinib -0.024 | [9] 0.016 | ralimetinib 0.005 | [10] 0.005 | [11] -0.004 | [12] -0.019 | [13] -0.012 | [14] 0.026 | [15] 0.024 | [16] 0.021
